According to publication PMC9838217, “Structure of SALL4 zinc finger domain reveals link between AT-rich DNA binding and Okihiro syndrome”:
Numbering of substitutions follows the chain as printed.

Tests used:
Experiment in all cases: HT-SELEX; high values mean tight binding
Conditions in all cases: protein: recombinant; vector His6-GST; dsDNA, one strand shown
[1] = target: T1, SALL4 ZFC4 WT (HT-SELEX) (Mus musculus, UniProt Q8BX22 870-940)
T1 sequence: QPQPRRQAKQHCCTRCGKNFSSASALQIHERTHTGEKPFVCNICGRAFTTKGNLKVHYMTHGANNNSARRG
Summary of the method: (§1)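 DNA from a random library (1.5 µg in the first cycle, 200 ng afterwards) was incubated with purified recombinant mouse SALL4 zinc finger cluster 4, residues 870–940 (1 µg), for 10 min at room temperature in 100 µl buffer: 10 mM Tris–HCl pH 7.5, 50 mM NaCl, poly(dI-dC), DTT. Bound complexes were pulled down on Ni2+ beads, washed and PCR-amplified, and the selection was repeated for up to 6 cycles in triplicate. MiSeq reads were scanned for 6-mers, and binding signal is each canonical k-mer's read fraction as fold change over the initial random library.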

[2] = target: T2, SALL4 ZFC4 R900W (HT-SELEX) (Mus musculus, UniProt Q8BX22 870-940, R900W)
T2 sequence: T1 sequence with R31W
Summary of the method: as §1

[3] = target: T3, SALL4 ZFC4 G921D (HT-SELEX) (Mus musculus, UniProt Q8BX22 870-940, G921D)
T3 sequence: T1 sequence with G52D
Summary of the method: as §1

| Sequence | binding signal [1] [fold-change vs cycle 0] | binding signal [2] [fold-change vs cycle 0] | binding signal [3] [fold-change vs cycle 0] |
| --- | --- | --- | --- |
| CCCTAC | 0.441 ± 0.0346 | 0.512 ± 0.0309 | 0.603 ± 0.047 |
| ACAGGG | 0.493 ± 0.038 | 0.569 ± 0.0399 | 0.639 ± 0.0358 |
| AAGAGA | 1.45 ± 0.0335 | 1.67 ± 0.0544 | 1.48 ± 0.103 |
| CCCTAA | 0.849 ± 0.0207 | 0.947 ± 0.00994 | 0.952 ± 0.0492 |
| CTACCC | 0.454 ± 0.0263 | 0.523 ± 0.00774 | 0.607 ± 0.0541 |
| TACTCA | 1.43 ± 0.0381 | 1.5 ± 0.0664 | 1.42 ± 0.0998 |
| ACGCAA | 0.452 ± 0.0105 | 0.521 ± 0.02 | 0.635 ± 0.0427 |
| CATGGA | 0.865 ± 0.0271 | 0.95 ± 0.0312 | 0.985 ± 0.0405 |
| TCCCAA | 0.743 ± 0.0235 | 0.826 ± 0.0256 | 0.872 ± 0.0393 |
| AGGGAT | 0.9983 ± 0.00779 | 1.11 ± 0.0341 | 1.07 ± 0.0457 |
| AGTTTC | 1.25 ± 0.0447 | 1.33 ± 0.0345 | 1.3 ± 0.112 |
| AGATCG | 0.674 ± 0.0467 | 0.774 ± 0.0175 | 0.926 ± 0.0361 |
| GCGATA | 0.515 ± 0.0117 | 0.534 ± 0.0163 | 0.668 ± 0.0315 |
| ACGTAC | 0.714 ± 0.0363 | 0.825 ± 0.0331 | 0.862 ± 0.022 |
| CTGGGA | 0.455 ± 0.0297 | 0.528 ± 0.00656 | 0.594 ± 0.0357 |
| GAAACC | 0.748 ± 0.0342 | 0.843 ± 0.0163 | 0.916 ± 0.0216 |
| AAAAGC | 0.816 ± 0.0288 | 0.899 ± 0.0164 | 0.953 ± 0.0234 |
| AGACGG | 0.342 ± 0.0181 | 0.409 ± 0.00782 | 0.522 ± 0.0641 |
| ACCAGA | 0.795 ± 0.0237 | 0.921 ± 0.0435 | 0.947 ± 0.0126 |
| AGGATC | 0.876 ± 0.0353 | 1.01 ± 0.0497 | 1.07 ± 0.0215 |
| TAGTGA | 1.4 ± 0.0384 | 1.53 ± 0.027 | 1.43 ± 0.107 |
| GGGAGA | 0.48 ± 0.0185 | 0.566 ± 0.0484 | 0.638 ± 0.033 |
| CCAAAC | 0.6318 ± 0.0044 | 0.729 ± 0.0202 | 0.813 ± 0.0511 |
| AAAGCA | 1.06 ± 0.0392 | 1.13 ± 0.0246 | 1.14 ± 0.0213 |
| AATGGT | 1.28 ± 0.0798 | 1.35 ± 0.0595 | 1.32 ± 0.061 |
| AGCCCT | 0.343 ± 0.0204 | 0.423 ± 0.0426 | 0.56 ± 0.0891 |
| GCTGAC | 0.325 ± 0.00641 | 0.408 ± 0.0215 | 0.526 ± 0.0825 |
| GTTGCA | 0.582 ± 0.0571 | 0.661 ± 0.0273 | 0.75 ± 0.0252 |
| ACCTCA | 0.854 ± 0.0441 | 0.976 ± 0.0441 | 1.04 ± 0.0599 |
| ACCTCG | 0.423 ± 0.0256 | 0.498 ± 0.00774 | 0.604 ± 0.0431 |
